Bioassay records deposited in PubChem BioAssay by National Center for Advancing Translational Sciences (NCATS).
HCMV inh = blocks human cytomegalovirus replication; HFF cells, HCMV-luciferase reporter, 72 h; stronger effect = lower value; activity change, negative = inhibition, % at 57.5 µM; 410,000 tested, 4.5% active; in the data active = activity change below about -60%; inconclusive = no clear call, values can overlap the other calls; inactive = above about -39%
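HFF cells seeded 16 h at 37C, treated with compounds, infected with luciferase-reporter HCMV at MOI 1 PFU/cell; luciferase read at 72 h post infection, normalized to buffer-only and Salinomycin controls.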
FMDV inh = blocks foot and mouth disease virus; FMDV antiviral cell-based qHTS; Potency, µM (titrated, usually from 57.9 µM), actives largely listed as inhibitors; 410,000 tested, 1.2% active; AID 1159524; calls by dose curve; tested in HEK293T cells; note: read-out not given here; nearly all actives have a fitted effect of over 45% in size
LASV entry inh = blocks Lassa virus binding to or entry into cells; Lassa virus pseudotype entry inhibition, cell reporter; Potency, µM (series often up to 37.9 µM), usual class: inhibitors; 300,000 tested, 1.2% active; AID 540256; calls by dose curve; tested in HEK293 cells; note: nearly all actives have a fitted effect of over 50% in size
Marburg entry inh = Marburg virus entry inhibition | AID 540276 | Marburg virus pseudotyped entry inhibition, cell reporter | 300,000 tested, 1.8% active | Potency, µM (series often up to 37.8 µM), most hits filed as inhibitors; calls by dose curve; tested in HEK293 cells
HCV inh = HCV inhibition | Huh7.5.1 HCVcc-Cre infection, luciferase reporter, 44 h | Potency, µM (series often up to 41.8 µM), actives largely listed as inhibitors | 340,000 tested, 3.4% active; active = well fitted inhibition curve with a large enough effect; inconclusive = small, poorly fitted or top-dose-only effect, or another doubt; inactive = no such curve, though single readings can be large or run the other way
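Cells (1,000/well) were plated 4 h before compound, then infected with HCVcc-Cre virus (~0.5 moi). After 44 h further culture, infection was read as luciferase luminescence following a 15 min substrate incubation at room temperature.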
A number is an active result. A selection: hits, their analogues and other compounds. The true share with any hit is near 7.9%.

What do the screens show for `O=C(CCCN1C(=O)/C(=C\c2ccccc2)SC1=S)Nc1cccc(C(=O)O)c1`?
HCMV inh: inactive; FMDV inh: inactive; LASV entry inh: inactive; Marburg entry inh: inactive; HCV inh: inactive

How did CC(C)(C)c1ccc(S(=O)(=O)N2CCN(C(=O)C3CCC3)CC2)cc1 do in these assays?
HCMV inh: inactive; FMDV inh: inconclusive; LASV entry inh: inconclusive; Marburg entry inh: 4.47µM; HCV inh: inconclusive

Results for COc1ccc(S(=O)(=O)NCc2ccncc2)cc1NC(=O)c1ccccc1F ?
HCMV inh: -88; FMDV inh: inactive; HCV inh: inconclusive

How did Cc1ccccc1C(=O)N1CCC2CC1c1cc(-c3ccc(F)cc3)ccc12 (configuration not stated) do in these assays?
HCMV inh: inactive; FMDV inh: 31.6µM; HCV inh: inconclusive

What do the screens show for `CC(C)Cc1nc(N2CCCCC2)c(C#N)c2c1CCC2`?
HCMV inh: inactive; FMDV inh: inactive; LASV entry inh: inactive; Marburg entry inh: inactive; HCV inh: inactive

Results for COc1ccc(-c2cc(-c3cccs3)c(C#N)c(SCC(=O)NCc3ccco3)n2)cc1 ?
FMDV inh: inactive; LASV entry inh: inconclusive; Marburg entry inh: 0.46µM; HCV inh: inconclusive

How did Cc1ccccc1NC(=O)c1nnn(-c2ccc3c(c2)OCCO3)c1N do in these assays?
HCMV inh: inactive; FMDV inh: inactive; LASV entry inh: inconclusive; Marburg entry inh: inconclusive; HCV inh: 10µM

What do the screens show for `Cc1cccc(C)c1OCCOC(=O)c1n[nH]c2ccccc12`?
HCMV inh: inconclusive; FMDV inh: inactive; LASV entry inh: inactive; Marburg entry inh: inconclusive; HCV inh: inconclusive

Results for CCOC(=O)c1cc(CC)sc1NC(=O)C1CC(=O)NN1Cc1ccccc1 (configuration not stated) ?
HCMV inh: inactive; FMDV inh: inactive; LASV entry inh: inactive; Marburg entry inh: inconclusive; HCV inh: 5.62µM

What do the screens show for `C#CCCCO/N=C1\C[C@@H](O)[C@@H](O)[C@@H]2[C@@H]3C(=O)N(C4CCCCC4)C(=O)[C@@H]3CC[C@@H]12`?
Marburg entry inh: inactive

How did COc1cc(/C=C2\SC(=S)N(CCC(=O)Nc3cccc(O)c3)C2=O)cc(OC)c1OC do in these assays?
HCMV inh: inactive; FMDV inh: 20µM; LASV entry inh: inconclusive; Marburg entry inh: inconclusive; HCV inh: inconclusive

How did O=C(c1ccc(F)c(F)c1)N1CCOc2ccc(CN3CCN(CCO)CC3)cc2C1 do in these assays?
FMDV inh: inactive

Results for Cc1ccc(Cl)cc1N1CCN(S(=O)(=O)c2cnc[nH]2)CC1 ?
HCMV inh: inactive; FMDV inh: inconclusive; HCV inh: inactive

Results for O=C(c1oc2ccccc2c1CSCc1ccccc1)N1CCN(c2ncccn2)CC1 ?
HCMV inh: inconclusive; FMDV inh: inconclusive; LASV entry inh: inactive; Marburg entry inh: inactive; HCV inh: 11.2µM

What do the screens show for `N#C/C(=N\Nc1ccc(Cl)c(Cl)c1)C(=O)C1CC1`?
HCMV inh: -99.7; FMDV inh: inactive; LASV entry inh: inconclusive; Marburg entry inh: inconclusive; HCV inh: inconclusive

What do the screens show for `O=C(c1csnn1)N1CCC2(CCCN(c3ccncc3)C2)CC1`?
FMDV inh: inactive

Results for CN(C)c1ccc(-n2cccc2/C=C/[N+](=O)[O-])cc1 ?
HCMV inh: inactive; FMDV inh: inconclusive; LASV entry inh: inconclusive; Marburg entry inh: inconclusive; HCV inh: 10µM

What do the screens show for `CCOC(=O)/C(=C/C=C1\Sc2ccccc2N1CC)C(C)=O`?
FMDV inh: inactive; LASV entry inh: inconclusive; Marburg entry inh: inconclusive; HCV inh: inconclusive

How did CCOC(=O)c1c(NC(=O)CCl)sc(CN(C)C)c1-c1ccccc1 do in these assays?
HCMV inh: inactive; FMDV inh: 35µM; LASV entry inh: inactive; Marburg entry inh: inconclusive; HCV inh: inconclusive

Results for COc1ccccc1N(CC(=O)Nc1ccccc1C)S(C)(=O)=O ?
HCMV inh: -61; LASV entry inh: inactive; Marburg entry inh: inactive; HCV inh: inactive

Results for O=C1C(=O)N(C(C(=O)NCc2ccccc2)C2CCCC2)c2ccccc21 (configuration not stated) ?
HCMV inh: inactive

How did CC(OC(=O)C1CCN(S(=O)(=O)c2ccc(C(C)(C)C)cc2)CC1)C(=O)N(C)C1CCCCC1 (configuration not stated) do in these assays?
HCMV inh: inconclusive; FMDV inh: 39.8µM; HCV inh: inconclusive
